In the library only some 2.3% were active in any assay of this set; here they are far more common.
697 NFkB inh: inhibitors of the PMA/ionomycin-induced NF-kB reporter in 697 B cells | 697 B-cell NF-kB luciferase reporter, 16 h | inhibition, % at 4 µM | 0.33% of 330,000 active; in the data active = inhibition above about 35%
Shn3 inh set2: inhibitors of Schnurri-3 3'UTR reporter in osteoblasts | 0.52% of 360,000 active | inhibition, % at 12.5 µM | AID 588674 | Clone20 osteoblast Shn3 3'UTR firefly luciferase, 24 h;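 active = mean inhibition of at least 75% with every replicate also reaching 75%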;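 also: 0% = median of neutral control wells and 100% = pilot-screen positive control compound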
TRPM1 prom inh: reduces MITF-dependent TRPM1 promoter luciferase signal; inhibition, % at 12.5 µM; SK-MEL-5 TRPM1 promoter luciferase, 24 h; 0.83% of 330,000 active; AID 488899;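 active = mean inhibition across replicates of 60% or more, whatever share of single replicates reaches that level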
EBV LMP1 NFkB: reduces LMP1-driven NF-kappaB luciferase signal | AID 504558 | inhibition, % at 12.5 µM | 0.69% of 350,000 active | LMP1-induced NF-kappaB luciferase reporter cells, luminescence; in the data active = inhibition above about 41%;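 also: 0% = neutral control wells and 100% = reference inhibitor control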
Gli-Sufu block: antagonists of Gli-Sufu signaling; 0.74% of 340,000 active; Sufu-KO-LIGHT fibroblasts, Gli luciferase reporter luminescence; inhibition, % at 5 µM;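 active = inhibition above about 55%, limit read from the data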;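 also: 0% = DMSO-treated cells and 100% = wells with medium but no cells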
Jurkat NFkB inh: lowers PMA/ionomycin-induced NF-kB signal in Jurkat cells; PMA/ionomycin-induced NF-kB luciferase reporter, luminescence; 0.53% of 330,000 active; inhibition, % at 4 µM; in the data active = inhibition above about 50%
* hit, by the source's call; x = no result given; ! = not active in a repeat.

SMILES	697 NFkB inh	Shn3 inh set2	TRPM1 prom inh	EBV LMP1 NFkB	Gli-Sufu block	Jurkat NFkB inh
COc1ccc(/C=C/c2cc(C(=O)O)c3ccccc3n2)cc1	-90	51	46	80*	-22	19
Oc1[nH]c2ccccc2c1N=Nc1c(F)c(F)c(Cl)c(F)c1F	-16	-20	x	69*	-8	-14
CCC[C@H](CN[C@@H](CNC)[C@H](C)CC)NCCc1cc(C(F)(F)F)cc(C(F)(F)F)c1	20	58	103*	-17	15	35
COc1ccccc1S(=O)(=O)Cc1ccc(C(=O)NCc2ccc(C)cc2)o1	-3	-6	13	4	-14	7
N/C(=N\OC(=O)c1ccc2ccccc2c1)c1ccccn1	-100	66	36	56*	-3	-46
Cc1cccc(C(=O)N(Cc2ccco2)c2c(N)n(Cc3ccccc3)c(=O)[nH]c2=O)c1	24	20	5	68*	3	11
COc1ccc(OC)c(S(=O)(=O)NC(C)CCc2ccccc2)c1 (configuration not stated)	18	-33	5	51*	-4	9
O=C1C(C=NCc2cccnc2)=C(O)c2ccccc21	x	-55	-14	62*	-31	x
CNC(=O)c1ccc(N(Cc2ccccc2)S(C)(=O)=O)cc1	28	11	-13	-3	-10	-9
CCOc1cc(C#N)c(NC(=O)c2cccnc2Cl)cc1OCC	17	8	12	3	8	7
CCOC(=O)C(C)(C)N(Cc1ccc(C)cc1)S(=O)(=O)c1ccc(Cl)c([N+](=O)[O-])c1	25	4	91*	1	-2	-5
CC1CCN(S(=O)(=O)c2ccc3c(ccn3CCC(=O)N3CCCCC3)c2)CC1	10	2	12	3	38	8
Cc1ccccc1C(=O)NCC(c1ccco1)N1CCc2ccccc2C1 (configuration not stated)	-14	-4	-3	3	-2	-8
COc1ccc(NC(=O)COc2ccccc2Cl)cc1S(=O)(=O)N1CCCCC1	-15	12	9	8	-9	-7
CCC(=O)Nc1c(C(=O)Nc2ccc3c(c2)OCCO3)oc2ccccc12	-70	-87	-97	-30	-91	-92
Cc1cc(Cl)n2c(nc3cc(F)c(F)cc32)c1C#N	x	96*	98*	6	62*	x
COc1cc(N(C)C)c([N+](=O)[O-])cc1C(=O)N1CCN(Cc2ccccc2)CC1	22	23	4	51*	4	4
CC1CCN(c2ccc(-c3ccc(NC(=O)C(F)(F)F)cc3)nn2)CC1	-158	53	8	46*	-42	-99
C#CCOCCOCCOCCNc1nc(N2CCN(C(=O)CCCCCCCCCCNC(=O)[C@H]([C@@H](C)CC)n3cc(CCCCCN)nn3)CC2)nc(N2CCN(C(=O)CCCCCCCCCCNC(=O)[C@@H]([C@H](C)CC)n3cc(CCCCCN)nn3)CC2)n1	-35	x	x	x	x	47
O=[N+]([O-])c1ccc(Cl)c(S(=O)(=O)NCC2CCCO2)c1 (configuration not stated)	8	-8	4	48*	-5	10
CCC(=O)N1CCN(c2ccc(Cl)cc2NC(=O)c2cccc([N+](=O)[O-])c2)CC1	-1	-4	20	-6	-11	-3
C=CC(=O)N1C/C(=C/c2ccccc2)C(=O)/C(=C\c2ccccc2)C1	x	97*	97*	85*	-1	x
OCc1csc(=Nc2ccccc2)n1-c1ccccc1	10	3	-2	-1	-2	-5
O=C(O)c1ccccc1C(=O)Nc1ccc(Oc2cccc3ccccc23)cc1	x	6	73*	24	12	x
CCOC(=O)c1c(NC(=O)C(NCCN(C)C)c2ccccc2)sc2c1CCCC2 (configuration not stated)	-9	-8	76*	-9	-11	13
COc1ccc(-c2cc3nc(CCl)[nH]c(=O)c3s2)cc1	-41	10	11	49*	-80	-45
CCCc1nc2c(C)cc(Br)cn2c1Cc1ccc(OC)cc1C	x	13	x	x	x	x
CCc1nnc(NC(=O)c2nc(S(=O)(=O)Cc3ccccc3)ncc2Cl)s1	-78	98*	80*	31	22	6
Clc1cccc(-c2nc(-c3ccccn3)no2)c1	-112	52	64*	51*	-21	-14

Bioassay records deposited in PubChem BioAssay by several laboratories.
